Results from the supplement of paper PMC10849652.
The full data set covers some 7,900 targets. This sample favours those with a hit. About 0.6% of all pairs of compound and target were hits. A number with no mark means an inactive call.

UniProt Q9P2D3, sequence (Q9P2D3 whole entry, looked up): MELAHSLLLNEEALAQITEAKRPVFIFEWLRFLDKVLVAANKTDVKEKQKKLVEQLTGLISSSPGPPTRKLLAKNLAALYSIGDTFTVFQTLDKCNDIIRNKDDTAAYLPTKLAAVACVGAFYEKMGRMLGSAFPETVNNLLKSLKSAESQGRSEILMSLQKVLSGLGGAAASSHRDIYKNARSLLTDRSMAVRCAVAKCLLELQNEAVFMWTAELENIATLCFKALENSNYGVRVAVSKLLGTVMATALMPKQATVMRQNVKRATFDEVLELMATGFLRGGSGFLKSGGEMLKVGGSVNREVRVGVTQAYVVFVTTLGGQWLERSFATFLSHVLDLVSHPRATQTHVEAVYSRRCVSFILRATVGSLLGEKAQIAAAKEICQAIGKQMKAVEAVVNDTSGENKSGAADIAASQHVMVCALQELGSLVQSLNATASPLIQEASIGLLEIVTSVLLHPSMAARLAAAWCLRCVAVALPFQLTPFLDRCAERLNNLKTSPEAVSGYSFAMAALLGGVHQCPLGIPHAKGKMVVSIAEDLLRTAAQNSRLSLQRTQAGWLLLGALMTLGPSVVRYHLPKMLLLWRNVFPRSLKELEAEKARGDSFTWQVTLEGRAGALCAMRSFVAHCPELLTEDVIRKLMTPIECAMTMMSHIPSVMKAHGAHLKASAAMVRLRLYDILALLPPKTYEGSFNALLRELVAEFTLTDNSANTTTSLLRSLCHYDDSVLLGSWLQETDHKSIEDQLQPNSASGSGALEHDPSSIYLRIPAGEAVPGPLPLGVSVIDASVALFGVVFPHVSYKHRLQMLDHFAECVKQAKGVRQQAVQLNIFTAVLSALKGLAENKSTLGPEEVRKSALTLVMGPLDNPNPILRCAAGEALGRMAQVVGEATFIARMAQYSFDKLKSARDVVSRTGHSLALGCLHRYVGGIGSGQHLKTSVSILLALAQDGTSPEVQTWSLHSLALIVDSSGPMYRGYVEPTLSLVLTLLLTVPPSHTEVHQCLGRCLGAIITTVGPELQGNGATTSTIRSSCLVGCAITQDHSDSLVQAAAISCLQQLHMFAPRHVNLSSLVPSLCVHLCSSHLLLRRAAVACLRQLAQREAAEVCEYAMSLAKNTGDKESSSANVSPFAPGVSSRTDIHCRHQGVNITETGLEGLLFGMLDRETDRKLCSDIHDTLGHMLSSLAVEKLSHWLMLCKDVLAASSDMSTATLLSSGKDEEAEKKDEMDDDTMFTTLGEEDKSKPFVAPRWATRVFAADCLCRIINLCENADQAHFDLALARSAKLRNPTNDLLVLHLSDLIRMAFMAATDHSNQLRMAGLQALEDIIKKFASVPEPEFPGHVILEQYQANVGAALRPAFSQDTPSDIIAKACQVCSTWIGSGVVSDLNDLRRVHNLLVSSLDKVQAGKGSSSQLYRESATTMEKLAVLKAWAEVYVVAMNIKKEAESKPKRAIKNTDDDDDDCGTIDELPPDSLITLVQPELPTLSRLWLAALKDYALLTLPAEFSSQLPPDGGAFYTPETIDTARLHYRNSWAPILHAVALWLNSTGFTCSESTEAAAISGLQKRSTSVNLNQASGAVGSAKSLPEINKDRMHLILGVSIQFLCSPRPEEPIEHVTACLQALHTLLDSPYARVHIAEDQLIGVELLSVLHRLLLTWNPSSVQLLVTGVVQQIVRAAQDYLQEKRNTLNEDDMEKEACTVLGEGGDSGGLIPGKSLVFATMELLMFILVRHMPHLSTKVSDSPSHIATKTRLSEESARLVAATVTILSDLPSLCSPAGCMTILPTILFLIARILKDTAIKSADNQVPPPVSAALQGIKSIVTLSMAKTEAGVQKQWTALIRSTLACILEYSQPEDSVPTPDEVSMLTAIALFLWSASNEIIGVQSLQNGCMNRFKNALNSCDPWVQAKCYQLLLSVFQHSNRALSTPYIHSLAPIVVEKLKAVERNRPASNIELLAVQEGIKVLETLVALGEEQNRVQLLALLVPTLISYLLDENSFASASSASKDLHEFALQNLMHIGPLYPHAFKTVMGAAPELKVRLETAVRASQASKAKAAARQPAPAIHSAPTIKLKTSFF
UniProt O43427, sequence (O43427 whole entry, looked up): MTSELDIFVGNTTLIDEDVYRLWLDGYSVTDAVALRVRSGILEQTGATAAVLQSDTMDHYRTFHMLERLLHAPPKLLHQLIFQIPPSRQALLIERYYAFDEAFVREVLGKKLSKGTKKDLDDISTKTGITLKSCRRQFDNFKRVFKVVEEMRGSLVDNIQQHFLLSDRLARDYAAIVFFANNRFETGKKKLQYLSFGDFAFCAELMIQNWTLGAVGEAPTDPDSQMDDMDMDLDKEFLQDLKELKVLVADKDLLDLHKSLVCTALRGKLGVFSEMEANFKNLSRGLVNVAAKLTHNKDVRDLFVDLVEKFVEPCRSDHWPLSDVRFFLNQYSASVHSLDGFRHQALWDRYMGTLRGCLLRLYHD
UniProt P52789, sequence (P52789 whole entry, looked up): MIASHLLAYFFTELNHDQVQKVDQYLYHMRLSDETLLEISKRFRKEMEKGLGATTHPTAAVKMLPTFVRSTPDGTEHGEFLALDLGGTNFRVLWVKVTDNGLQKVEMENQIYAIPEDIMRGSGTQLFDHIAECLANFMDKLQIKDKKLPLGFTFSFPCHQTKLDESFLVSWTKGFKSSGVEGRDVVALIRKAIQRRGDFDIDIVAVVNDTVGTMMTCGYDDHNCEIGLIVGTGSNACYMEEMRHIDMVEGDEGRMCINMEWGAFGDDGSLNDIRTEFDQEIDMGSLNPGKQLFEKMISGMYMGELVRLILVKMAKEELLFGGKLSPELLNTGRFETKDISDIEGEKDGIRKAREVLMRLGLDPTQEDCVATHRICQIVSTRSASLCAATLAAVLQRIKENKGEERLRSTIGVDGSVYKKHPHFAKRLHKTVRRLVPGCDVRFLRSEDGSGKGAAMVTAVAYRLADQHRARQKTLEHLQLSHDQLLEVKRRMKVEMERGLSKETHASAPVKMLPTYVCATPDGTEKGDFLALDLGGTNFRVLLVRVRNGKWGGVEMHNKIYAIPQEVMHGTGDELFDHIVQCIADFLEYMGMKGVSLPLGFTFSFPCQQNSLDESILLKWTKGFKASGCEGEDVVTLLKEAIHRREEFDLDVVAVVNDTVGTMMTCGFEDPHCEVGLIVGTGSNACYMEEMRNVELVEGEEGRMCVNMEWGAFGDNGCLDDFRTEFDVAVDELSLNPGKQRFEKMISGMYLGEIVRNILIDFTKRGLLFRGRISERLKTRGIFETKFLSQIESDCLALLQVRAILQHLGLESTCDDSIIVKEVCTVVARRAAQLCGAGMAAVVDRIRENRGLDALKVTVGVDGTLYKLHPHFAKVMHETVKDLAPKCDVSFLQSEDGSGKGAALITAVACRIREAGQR
UniProt Q9NRD1, sequence (Q9NRD1 whole entry, looked up): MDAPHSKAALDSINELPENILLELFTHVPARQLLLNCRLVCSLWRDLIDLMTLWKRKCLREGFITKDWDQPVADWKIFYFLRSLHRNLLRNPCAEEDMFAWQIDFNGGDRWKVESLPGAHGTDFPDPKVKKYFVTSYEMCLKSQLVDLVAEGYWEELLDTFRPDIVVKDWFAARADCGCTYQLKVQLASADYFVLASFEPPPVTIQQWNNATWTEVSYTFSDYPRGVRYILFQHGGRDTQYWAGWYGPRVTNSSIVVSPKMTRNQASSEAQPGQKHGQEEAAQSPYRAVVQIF
UniProt P0CL80, sequence (P0CL80 whole entry, looked up): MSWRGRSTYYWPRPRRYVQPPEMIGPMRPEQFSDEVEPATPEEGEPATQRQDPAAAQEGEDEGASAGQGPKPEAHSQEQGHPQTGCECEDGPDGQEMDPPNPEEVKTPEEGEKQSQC
UniProt P52597, sequence (P52597 whole entry, looked up): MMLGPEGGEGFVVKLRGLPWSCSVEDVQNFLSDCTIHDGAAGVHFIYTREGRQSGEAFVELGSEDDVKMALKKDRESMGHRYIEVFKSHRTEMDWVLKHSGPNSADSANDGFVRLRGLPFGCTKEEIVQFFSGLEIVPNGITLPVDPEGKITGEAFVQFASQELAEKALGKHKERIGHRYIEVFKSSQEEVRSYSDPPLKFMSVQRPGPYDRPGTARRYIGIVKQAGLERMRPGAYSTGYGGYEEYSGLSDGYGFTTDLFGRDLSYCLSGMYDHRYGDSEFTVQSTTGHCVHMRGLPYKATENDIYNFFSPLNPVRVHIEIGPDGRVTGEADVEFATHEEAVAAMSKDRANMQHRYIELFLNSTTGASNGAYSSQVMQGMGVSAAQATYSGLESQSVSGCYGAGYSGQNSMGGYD
UniProt Q9H0R8, sequence (Q9H0R8 whole entry, looked up): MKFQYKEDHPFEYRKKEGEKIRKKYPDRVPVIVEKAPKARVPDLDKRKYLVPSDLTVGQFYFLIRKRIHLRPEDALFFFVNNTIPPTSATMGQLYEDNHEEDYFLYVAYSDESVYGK
UniProt P05114, sequence (P05114 whole entry, looked up): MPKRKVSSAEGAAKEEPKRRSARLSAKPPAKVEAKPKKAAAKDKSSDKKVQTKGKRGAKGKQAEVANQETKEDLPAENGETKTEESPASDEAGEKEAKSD
UniProt Q92769, sequence (Q92769 whole entry, looked up): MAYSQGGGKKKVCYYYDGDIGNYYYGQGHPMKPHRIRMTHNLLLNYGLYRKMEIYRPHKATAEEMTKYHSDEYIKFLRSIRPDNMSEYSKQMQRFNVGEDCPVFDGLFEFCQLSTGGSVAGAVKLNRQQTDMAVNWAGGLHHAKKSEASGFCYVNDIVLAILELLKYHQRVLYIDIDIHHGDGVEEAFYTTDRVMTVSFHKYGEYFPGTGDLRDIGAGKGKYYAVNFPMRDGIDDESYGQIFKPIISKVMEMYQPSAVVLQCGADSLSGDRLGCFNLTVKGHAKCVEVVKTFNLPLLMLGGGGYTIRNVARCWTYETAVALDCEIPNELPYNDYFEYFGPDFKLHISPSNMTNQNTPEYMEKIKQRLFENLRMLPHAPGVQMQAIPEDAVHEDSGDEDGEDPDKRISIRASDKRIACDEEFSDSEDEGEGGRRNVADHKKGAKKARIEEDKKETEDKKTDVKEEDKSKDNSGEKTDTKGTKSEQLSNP

The targets below were run with Cc1sc2c(c1C)C(c1ccc(Cl)cc1)=N[C@@H](CC(=O)OC(C)(C)C)c1nnc(C)n1-2 (assay: log2 fold change, soluble protein after heating vs DMSO (PISA); higher = thermal stabilisation; K562 cells, 10 uM, 30 min; active = over 0.2 and 3.5 SD of the protein, either way, in both replicates (recomputed)).
In short: (§1)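 Aliquots of K562 cells (2×10^6 cells/mL) treated with 10 μM compound for 30 min were heated for 3 min over 48°C-58°C. After pooling and extraction in PBS with 0.5% NP-40 at 4°C, soluble protein from a 21,000xg, 90 min spin was quantified by TMTpro 16plex LC-MS/MS with channel sums equalised. Thermal stability is expressed against control samples, from duplicates, as a log2 fold change.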
HK2 (UniProt P52789) gave a log2 fold change of -0.025.
In the case of FBXO6 (UniProt Q9NRD1), the log2 fold change is reported as -0.041.
GTF2B (UniProt Q00403) was tested, and the log2 fold change was 0.017.
GAGE12F (UniProt P0CL80) was tested, and the log2 fold change was -0.089.
In the case of GDI1 (UniProt P31150), the log2 fold change is reported as -0.022.
HNRNPK isoform 2 (UniProt P61978) showed a log2 fold change of -0.023.
Target FBXO7 (UniProt Q9Y3I1) has a log2 fold change of -0.033.
HIST2H3A (UniProt Q71DI3) gave a log2 fold change of -0.221.
Target HEATR5B (UniProt Q9P2D3) has a log2 fold change of -0.071.
HDAC10 (UniProt Q969S8) was tested, and the log2 fold change was 0.12.
Target HDAC2 (UniProt Q92769) has a log2 fold change of -0.002.
In the case of GNS (UniProt P15586), the log2 fold change is reported as -0.001.
In the case of FOXK1 (UniProt P85037), the log2 fold change is reported as -0.402.
HEATR3 (UniProt Q7Z4Q2) gave a log2 fold change of 0.004.
HNRNPF (UniProt P52597) showed a log2 fold change of -0.02.
GNL3 (UniProt Q9BVP2) showed a log2 fold change of -0.131.
In the case of HMGN1 (UniProt P05114), the log2 fold change is reported as 0.027.
FIBP (UniProt O43427) showed a log2 fold change of -0.105.
GALNT1 (UniProt Q10472) gave a log2 fold change of -0.01.
In the case of HAX1 (UniProt O00165), the log2 fold change is reported as 0.008.
Work on FDPS (UniProt P14324) yielded a log2 fold change of 0.001.
GEMIN5 (UniProt Q8TEQ6) was tested, and the log2 fold change was 0.021.
GYS1 (UniProt P13807) was tested, and the log2 fold change was 0.023.
Work on GNPAT (UniProt O15228) yielded a log2 fold change of -0.01.
Work on FDXR isoform 7 (UniProt P22570) yielded a log2 fold change of -0.037.
For HECTD1 (UniProt Q9ULT8), the log2 fold change was 0.051.
GNAI3 (UniProt P08754) showed a log2 fold change of -0.154.
With FANCD2 isoform 1 (UniProt Q9BXW9) the log2 fold change was -0.041.
With GPAT4 (UniProt Q86UL3) the log2 fold change was -0.046.
Target FIS1 (UniProt Q9Y3D6) has a log2 fold change of -0.081.
GABARAPL1 isoform 2 (UniProt Q9H0R8) was tested, and the log2 fold change was -0.022.

What follows are targets tested with c1ccc([C@@H]2C[C@H]2NC2CCNCC2)cc1 in the same assay as above.
In short: as §1
HK2 (UniProt P52789) gave a log2 fold change of -0.016.
FBXO6 (UniProt Q9NRD1) gave a log2 fold change of -0.032.
GTF2B (UniProt Q00403) showed a log2 fold change of -0.002.
Work on GAGE12F (UniProt P0CL80) yielded a log2 fold change of 0.012.
Work on GDI1 (UniProt P31150) yielded a log2 fold change of -0.025.
With HNRNPK isoform 2 (UniProt P61978) the log2 fold change was 0.013.
For FBXO7 (UniProt Q9Y3I1), the log2 fold change was 0.024.
HIST2H3A (UniProt Q71DI3) was tested, and the log2 fold change was 0.192.
HEATR5B (UniProt Q9P2D3) showed a log2 fold change of 0.016.
With HDAC10 (UniProt Q969S8) the log2 fold change was -0.051.
For HDAC2 (UniProt Q92769), the log2 fold change was 0.111.
GNS (UniProt P15586) was tested, and the log2 fold change was 0.027.
Work on FOXK1 (UniProt P85037) yielded a log2 fold change of 0.049.
In the case of HEATR3 (UniProt Q7Z4Q2), the log2 fold change is reported as -0.04.
With HNRNPF (UniProt P52597) the log2 fold change was -0.017.
For GNL3 (UniProt Q9BVP2), the log2 fold change was -0.053.
Target HMGN1 (UniProt P05114) has a log2 fold change of 0.048.
For FIBP (UniProt O43427), the log2 fold change was -0.011.
For GALNT1 (UniProt Q10472), the log2 fold change was -0.007.
Target HAX1 (UniProt O00165) has a log2 fold change of -0.002.
FDPS (UniProt P14324) showed a log2 fold change of -0.121.
GEMIN5 (UniProt Q8TEQ6) was tested, and the log2 fold change was 0.005.
With GYS1 (UniProt P13807) the log2 fold change was 0.054.
With GNPAT (UniProt O15228) the log2 fold change was -0.036.
FDXR isoform 7 (UniProt P22570) gave a log2 fold change of -0.01.
HECTD1 (UniProt Q9ULT8) gave a log2 fold change of -0.004.
Work on GNAI3 (UniProt P08754) yielded a log2 fold change of -0.032.
FANCD2 isoform 1 (UniProt Q9BXW9) showed a log2 fold change of -0.009.
GPAT4 (UniProt Q86UL3) was tested, and the log2 fold change was -0.015.
Target FIS1 (UniProt Q9Y3D6) has a log2 fold change of -0.011.
Work on GABARAPL1 isoform 2 (UniProt Q9H0R8) yielded a log2 fold change of -0.036.
